# Laboratory results from ChEMBL document CHEMBL1961873, “Compounds: GSK PKIS; Assays: Nanosyn kinase panel” (2012).
# Key:
# [1] = target: Fibroblast growth factor receptor 4 (Homo sapiens) (UniProt P22455); conditions: at 1 µM;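 note: reported figure is the averaged percent inhibition of FGFR4, from the GSK PKIS kinase screening panel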
# [2] = target: Tyrosine-protein kinase Fgr (Homo sapiens) (UniProt P09769); conditions: at 0.1 µM
# [3] = target: Tyrosine-protein kinase Fgr (Homo sapiens) (UniProt P09769); conditions: at 1 µM
# [4] = target: Vascular endothelial growth factor receptor 1 (Homo sapiens) (UniProt P17948); conditions: at 0.1 µM
# [5] = target: Vascular endothelial growth factor receptor 1 (Homo sapiens) (UniProt P17948); conditions: at 1 µM
# [6] = target: Receptor-type tyrosine-protein kinase FLT3 (Homo sapiens) (UniProt P36888); conditions: at 0.1 µM
# [7] = target: Receptor-type tyrosine-protein kinase FLT3 (Homo sapiens) (UniProt P36888); conditions: at 1 µM
# [8] = system: T1, Receptor-type tyrosine-protein kinase FLT3 (Homo sapiens), P36888 [D835Y]; conditions: at 0.1 µM
# T1 sequence (whole entry): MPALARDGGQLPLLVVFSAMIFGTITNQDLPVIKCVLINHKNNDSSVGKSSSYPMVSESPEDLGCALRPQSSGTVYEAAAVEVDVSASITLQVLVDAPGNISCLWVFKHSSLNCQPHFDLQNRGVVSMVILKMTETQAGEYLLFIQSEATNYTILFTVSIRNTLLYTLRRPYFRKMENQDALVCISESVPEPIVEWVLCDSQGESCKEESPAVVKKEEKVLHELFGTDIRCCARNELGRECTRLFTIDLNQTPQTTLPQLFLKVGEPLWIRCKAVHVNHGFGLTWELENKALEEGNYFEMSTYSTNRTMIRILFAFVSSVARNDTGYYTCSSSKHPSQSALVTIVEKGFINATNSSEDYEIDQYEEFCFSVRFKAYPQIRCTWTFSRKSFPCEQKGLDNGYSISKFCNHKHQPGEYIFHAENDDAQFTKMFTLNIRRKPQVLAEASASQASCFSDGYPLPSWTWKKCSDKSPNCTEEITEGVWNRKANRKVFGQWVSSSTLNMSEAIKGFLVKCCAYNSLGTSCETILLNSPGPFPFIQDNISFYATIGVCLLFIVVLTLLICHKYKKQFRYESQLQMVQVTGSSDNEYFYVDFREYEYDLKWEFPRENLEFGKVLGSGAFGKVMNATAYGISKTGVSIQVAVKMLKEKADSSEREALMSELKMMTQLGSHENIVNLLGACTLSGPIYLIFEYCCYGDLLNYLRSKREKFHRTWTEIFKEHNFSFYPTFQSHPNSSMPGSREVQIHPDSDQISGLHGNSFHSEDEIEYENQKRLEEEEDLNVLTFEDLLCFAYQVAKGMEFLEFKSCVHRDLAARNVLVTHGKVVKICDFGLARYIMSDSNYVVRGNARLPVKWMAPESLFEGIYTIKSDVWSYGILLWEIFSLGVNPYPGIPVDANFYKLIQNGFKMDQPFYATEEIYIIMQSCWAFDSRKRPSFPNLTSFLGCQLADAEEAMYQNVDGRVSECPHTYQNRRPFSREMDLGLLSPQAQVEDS
# [9] = target: Non-receptor tyrosine-protein kinase TYK2 (Homo sapiens) (UniProt P29597); conditions: at 1 µM;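 note: values are mean percent inhibition of TYK2 kinase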
# [10] = target: T2, Tyrosine-protein kinase receptor TYRO3 (Homo sapiens) (UniProt Q06418); conditions: at 0.1 µM
# T2 sequence (whole entry): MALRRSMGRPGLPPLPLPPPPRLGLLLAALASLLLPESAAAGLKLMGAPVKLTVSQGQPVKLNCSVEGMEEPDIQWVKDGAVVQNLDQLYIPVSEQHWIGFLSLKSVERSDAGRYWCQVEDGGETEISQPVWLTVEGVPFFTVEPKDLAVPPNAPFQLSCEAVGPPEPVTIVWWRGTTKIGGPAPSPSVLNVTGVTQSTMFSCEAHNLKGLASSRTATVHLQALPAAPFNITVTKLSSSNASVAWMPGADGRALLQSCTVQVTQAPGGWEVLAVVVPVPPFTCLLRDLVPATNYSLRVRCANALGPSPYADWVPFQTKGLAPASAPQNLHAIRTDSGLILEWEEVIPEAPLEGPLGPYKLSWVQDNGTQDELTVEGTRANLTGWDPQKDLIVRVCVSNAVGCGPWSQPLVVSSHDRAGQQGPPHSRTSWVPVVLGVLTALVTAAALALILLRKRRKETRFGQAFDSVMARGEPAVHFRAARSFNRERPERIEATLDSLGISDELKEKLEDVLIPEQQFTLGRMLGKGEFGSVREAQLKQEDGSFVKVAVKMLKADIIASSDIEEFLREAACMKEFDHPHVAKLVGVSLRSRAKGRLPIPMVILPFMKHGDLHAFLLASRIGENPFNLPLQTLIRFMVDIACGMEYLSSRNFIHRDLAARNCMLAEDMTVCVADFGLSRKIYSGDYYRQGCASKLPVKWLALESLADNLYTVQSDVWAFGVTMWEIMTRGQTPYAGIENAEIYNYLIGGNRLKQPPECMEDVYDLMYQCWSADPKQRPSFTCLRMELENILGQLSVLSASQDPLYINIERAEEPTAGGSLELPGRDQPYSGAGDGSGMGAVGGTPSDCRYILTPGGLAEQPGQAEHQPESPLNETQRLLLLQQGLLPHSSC
# [11] = target: T2, Tyrosine-protein kinase receptor TYRO3 (Homo sapiens); conditions: at 1 µM
# [12] = target: Tyrosine-protein kinase Yes (Homo sapiens) (UniProt P07947); conditions: at 0.1 µM
# [13] = target: Tyrosine-protein kinase Yes (Homo sapiens) (UniProt P07947); conditions: at 1 µM
# [14] = target: T3, Tyrosine-protein kinase ZAP-70 (Homo sapiens) (UniProt P43403); conditions: at 0.1 µM
# T3 sequence (whole entry): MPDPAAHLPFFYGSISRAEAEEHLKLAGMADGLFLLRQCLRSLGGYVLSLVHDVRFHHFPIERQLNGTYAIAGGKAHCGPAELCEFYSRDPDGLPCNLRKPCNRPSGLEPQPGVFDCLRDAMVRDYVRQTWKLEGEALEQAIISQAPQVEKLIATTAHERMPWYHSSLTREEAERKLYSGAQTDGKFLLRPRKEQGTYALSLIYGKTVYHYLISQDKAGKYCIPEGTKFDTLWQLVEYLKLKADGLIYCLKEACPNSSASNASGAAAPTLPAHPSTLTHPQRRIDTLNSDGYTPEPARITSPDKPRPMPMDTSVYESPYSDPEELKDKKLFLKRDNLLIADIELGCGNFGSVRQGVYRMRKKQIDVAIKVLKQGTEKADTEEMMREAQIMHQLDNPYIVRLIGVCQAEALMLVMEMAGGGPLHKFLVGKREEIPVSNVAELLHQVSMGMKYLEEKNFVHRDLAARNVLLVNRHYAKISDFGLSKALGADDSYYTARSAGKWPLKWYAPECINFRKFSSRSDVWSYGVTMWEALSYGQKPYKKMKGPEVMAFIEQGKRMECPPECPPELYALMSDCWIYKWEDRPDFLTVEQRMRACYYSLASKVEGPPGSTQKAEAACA
# [15] = target: T3, Tyrosine-protein kinase ZAP-70 (Homo sapiens); conditions: at 1 µM
# [16] = target: Serine/threonine-protein kinase B-raf (Homo sapiens) (UniProt P15056); conditions: at 0.1 µM
# [17] = target: Serine/threonine-protein kinase B-raf (Homo sapiens) (UniProt P15056); conditions: at 1 µM
# [18] = system: Serine/threonine-protein kinase B-raf (Homo sapiens), P15056 [V600E]; conditions: at 0.1 µM
# [19] = system: Serine/threonine-protein kinase B-raf (Homo sapiens), P15056 [V600E]; conditions: at 1 µM
# [20] = target: RAF proto-oncogene serine/threonine-protein kinase (Homo sapiens) (UniProt P04049); conditions: at 0.1 µM;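 note: values are mean CRAF kinase inhibition from profiling of the GSK Published Kinase Inhibitor Set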
# Sequence of RAF proto-oncogene serine/threonine-protein kinase (Homo sapiens) (P04049 whole entry): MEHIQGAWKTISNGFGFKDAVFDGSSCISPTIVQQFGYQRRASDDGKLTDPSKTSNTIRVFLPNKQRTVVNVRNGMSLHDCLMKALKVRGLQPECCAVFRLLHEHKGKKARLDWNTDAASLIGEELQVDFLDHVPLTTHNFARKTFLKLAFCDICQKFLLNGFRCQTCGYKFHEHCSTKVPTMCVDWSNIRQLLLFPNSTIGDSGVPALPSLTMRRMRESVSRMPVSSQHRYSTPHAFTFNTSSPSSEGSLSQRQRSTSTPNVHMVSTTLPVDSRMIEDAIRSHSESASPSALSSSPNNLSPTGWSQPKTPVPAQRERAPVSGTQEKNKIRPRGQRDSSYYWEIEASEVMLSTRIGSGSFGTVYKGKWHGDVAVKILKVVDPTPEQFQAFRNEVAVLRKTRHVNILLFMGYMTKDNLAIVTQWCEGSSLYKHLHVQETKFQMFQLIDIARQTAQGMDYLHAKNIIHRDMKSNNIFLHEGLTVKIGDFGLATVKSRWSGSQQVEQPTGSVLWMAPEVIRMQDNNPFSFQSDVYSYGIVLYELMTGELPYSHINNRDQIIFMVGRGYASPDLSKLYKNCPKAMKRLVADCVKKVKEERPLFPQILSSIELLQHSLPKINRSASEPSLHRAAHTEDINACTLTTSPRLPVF
# Sequence of Non-receptor tyrosine-protein kinase TYK2 (Homo sapiens) (P29597 whole entry): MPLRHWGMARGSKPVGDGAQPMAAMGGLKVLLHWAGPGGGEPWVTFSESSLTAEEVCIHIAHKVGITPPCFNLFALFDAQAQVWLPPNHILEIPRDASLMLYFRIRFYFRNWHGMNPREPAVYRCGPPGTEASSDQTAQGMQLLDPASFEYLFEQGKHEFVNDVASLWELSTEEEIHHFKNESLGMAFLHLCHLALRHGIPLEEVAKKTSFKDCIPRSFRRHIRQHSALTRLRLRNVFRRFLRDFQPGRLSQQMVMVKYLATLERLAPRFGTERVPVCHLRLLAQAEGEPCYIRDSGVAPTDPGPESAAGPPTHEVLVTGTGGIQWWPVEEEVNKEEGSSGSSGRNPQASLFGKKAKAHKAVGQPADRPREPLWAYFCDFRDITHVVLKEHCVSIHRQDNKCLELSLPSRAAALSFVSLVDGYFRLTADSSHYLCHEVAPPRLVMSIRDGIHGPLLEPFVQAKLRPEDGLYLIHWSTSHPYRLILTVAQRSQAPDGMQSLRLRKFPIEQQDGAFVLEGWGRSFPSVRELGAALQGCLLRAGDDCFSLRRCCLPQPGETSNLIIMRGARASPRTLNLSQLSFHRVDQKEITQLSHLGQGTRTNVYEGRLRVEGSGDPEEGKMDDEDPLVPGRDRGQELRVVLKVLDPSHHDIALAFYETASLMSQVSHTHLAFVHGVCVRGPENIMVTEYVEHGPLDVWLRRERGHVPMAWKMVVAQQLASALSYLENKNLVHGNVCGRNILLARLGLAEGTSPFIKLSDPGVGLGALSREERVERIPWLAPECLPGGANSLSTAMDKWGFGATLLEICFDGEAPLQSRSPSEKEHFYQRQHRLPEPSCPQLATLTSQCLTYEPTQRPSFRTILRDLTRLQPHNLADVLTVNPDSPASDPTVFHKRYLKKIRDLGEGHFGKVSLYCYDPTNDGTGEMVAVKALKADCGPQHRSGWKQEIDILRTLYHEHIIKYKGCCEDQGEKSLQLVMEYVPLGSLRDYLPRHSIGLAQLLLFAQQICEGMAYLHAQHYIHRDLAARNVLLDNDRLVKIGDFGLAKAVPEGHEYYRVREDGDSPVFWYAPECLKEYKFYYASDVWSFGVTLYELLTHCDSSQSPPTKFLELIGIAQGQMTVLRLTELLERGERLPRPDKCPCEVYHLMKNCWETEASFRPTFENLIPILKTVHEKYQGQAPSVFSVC
# Sequence of Serine/threonine-protein kinase B-raf (Homo sapiens) (P15056 whole entry): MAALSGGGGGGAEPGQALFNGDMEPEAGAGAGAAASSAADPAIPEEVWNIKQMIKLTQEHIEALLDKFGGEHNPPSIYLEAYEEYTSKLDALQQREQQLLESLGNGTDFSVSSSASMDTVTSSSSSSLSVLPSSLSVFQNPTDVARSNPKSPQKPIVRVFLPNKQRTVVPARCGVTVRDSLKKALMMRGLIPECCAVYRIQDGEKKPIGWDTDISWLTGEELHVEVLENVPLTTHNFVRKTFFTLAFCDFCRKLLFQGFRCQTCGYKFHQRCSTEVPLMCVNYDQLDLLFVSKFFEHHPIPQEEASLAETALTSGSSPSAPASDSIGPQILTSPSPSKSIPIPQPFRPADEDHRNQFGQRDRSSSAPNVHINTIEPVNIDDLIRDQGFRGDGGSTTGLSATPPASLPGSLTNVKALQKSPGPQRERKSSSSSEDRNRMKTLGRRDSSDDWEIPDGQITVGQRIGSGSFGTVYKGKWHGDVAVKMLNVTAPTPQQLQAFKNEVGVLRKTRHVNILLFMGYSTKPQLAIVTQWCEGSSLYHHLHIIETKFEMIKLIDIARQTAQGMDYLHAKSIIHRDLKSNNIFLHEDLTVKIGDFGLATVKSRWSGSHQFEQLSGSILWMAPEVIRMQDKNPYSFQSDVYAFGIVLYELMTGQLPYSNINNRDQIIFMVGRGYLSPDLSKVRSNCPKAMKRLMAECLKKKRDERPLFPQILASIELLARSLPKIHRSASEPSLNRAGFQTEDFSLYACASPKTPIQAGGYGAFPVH
# Sequence of Serine/threonine-protein kinase B-raf (Homo sapiens), P15056 [V600E] (P15056 whole entry V600E): as the sequence (P15056 whole entry) above, with V600E counted along it
# Sequence of Fibroblast growth factor receptor 4 (Homo sapiens) (P22455 22-802 limits assumed): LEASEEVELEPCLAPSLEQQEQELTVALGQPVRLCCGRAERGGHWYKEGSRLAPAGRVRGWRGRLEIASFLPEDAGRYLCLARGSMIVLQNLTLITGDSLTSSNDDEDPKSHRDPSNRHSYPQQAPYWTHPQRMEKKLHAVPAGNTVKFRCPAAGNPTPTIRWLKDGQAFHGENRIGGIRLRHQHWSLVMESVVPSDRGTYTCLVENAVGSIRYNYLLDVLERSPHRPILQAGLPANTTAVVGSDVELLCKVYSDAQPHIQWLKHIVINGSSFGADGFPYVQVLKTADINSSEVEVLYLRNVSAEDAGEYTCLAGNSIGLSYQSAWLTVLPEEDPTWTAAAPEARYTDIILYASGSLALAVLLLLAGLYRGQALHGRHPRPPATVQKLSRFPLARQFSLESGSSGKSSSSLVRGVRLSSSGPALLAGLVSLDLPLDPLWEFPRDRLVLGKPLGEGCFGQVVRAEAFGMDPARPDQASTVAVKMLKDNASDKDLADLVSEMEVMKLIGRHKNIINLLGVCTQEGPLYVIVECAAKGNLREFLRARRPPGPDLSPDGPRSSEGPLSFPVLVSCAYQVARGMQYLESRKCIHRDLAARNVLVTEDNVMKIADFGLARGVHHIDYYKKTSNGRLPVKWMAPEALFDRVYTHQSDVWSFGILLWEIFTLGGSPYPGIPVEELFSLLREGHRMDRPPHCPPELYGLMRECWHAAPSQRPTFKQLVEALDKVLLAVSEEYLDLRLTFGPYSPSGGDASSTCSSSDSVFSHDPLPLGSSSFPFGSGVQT
# Sequence of Tyrosine-protein kinase Fgr (Homo sapiens) (P09769 2-529 limits assumed): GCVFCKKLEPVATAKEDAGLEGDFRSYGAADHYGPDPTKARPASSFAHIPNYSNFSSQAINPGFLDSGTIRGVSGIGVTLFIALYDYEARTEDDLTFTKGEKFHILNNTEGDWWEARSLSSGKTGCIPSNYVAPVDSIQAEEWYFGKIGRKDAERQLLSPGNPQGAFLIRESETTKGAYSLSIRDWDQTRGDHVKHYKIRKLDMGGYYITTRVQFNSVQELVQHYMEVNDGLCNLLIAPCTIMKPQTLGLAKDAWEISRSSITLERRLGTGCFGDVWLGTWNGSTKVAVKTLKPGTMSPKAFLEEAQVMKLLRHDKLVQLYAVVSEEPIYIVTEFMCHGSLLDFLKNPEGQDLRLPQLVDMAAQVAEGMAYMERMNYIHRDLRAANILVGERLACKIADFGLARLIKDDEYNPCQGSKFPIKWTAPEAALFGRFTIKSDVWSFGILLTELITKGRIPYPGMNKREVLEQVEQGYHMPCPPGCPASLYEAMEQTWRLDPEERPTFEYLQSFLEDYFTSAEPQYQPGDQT
# Sequence of Tyrosine-protein kinase Yes (Homo sapiens) (P07947 2-543 limits assumed): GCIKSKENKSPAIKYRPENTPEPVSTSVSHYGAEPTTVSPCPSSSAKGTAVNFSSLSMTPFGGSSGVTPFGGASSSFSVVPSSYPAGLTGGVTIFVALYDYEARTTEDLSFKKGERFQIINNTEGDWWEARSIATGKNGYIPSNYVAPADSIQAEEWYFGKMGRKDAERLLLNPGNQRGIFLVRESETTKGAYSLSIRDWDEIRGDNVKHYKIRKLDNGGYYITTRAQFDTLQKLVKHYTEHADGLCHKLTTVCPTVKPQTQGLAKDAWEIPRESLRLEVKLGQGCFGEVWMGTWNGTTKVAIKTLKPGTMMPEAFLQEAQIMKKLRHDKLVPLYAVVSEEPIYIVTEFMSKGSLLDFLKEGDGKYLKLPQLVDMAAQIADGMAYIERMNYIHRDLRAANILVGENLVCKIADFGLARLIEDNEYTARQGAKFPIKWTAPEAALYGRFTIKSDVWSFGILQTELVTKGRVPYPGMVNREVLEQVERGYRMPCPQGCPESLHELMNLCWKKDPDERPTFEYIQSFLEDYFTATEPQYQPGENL
Compound,inhibition [1] [%],inhibition [2] [%],inhibition [3] [%],inhibition [4] [%],inhibition [5] [%],inhibition [6] [%],inhibition [7] [%],inhibition [8] [%],inhibition [9] [%],inhibition [10] [%],inhibition [11] [%],inhibition [12] [%],inhibition [13] [%],inhibition [14] [%],inhibition [15] [%],inhibition [16] [%],inhibition [17] [%],inhibition [18] [%],inhibition [19] [%],inhibition [20] [%]
NS(=O)(=O)c1ccc(Nc2ncc(-c3ccccc3)o2)cc1,1.97,2.45,10.1,4.95,13.1,35.3,78.8,8.41,2.33,3.59,4.49,3.4,7.73,2.88,2.94,5.82,8.2,6.65,6.08,-0.15
CNC(=O)c1cccc(C#Cc2cncnc2Nc2ccc(OCc3cccc(F)c3)c(Cl)c2)c1,1.45,4.48,6.13,1.95,1.32,1.74,3.22,1.13,0.07,3.38,1.74,2.71,4.41,2.49,-0.96,0.05,2.22,0.09,1.59,2.66
COc1cc2ncn(-c3cc(OCc4ccccc4C(F)(F)F)c(C(=O)N(C)C)s3)c2cc1OC,2.15,0.95,6.42,-0.21,6.59,-1.41,0.81,-1.94,1.47,0.67,2,0.64,6.88,1.79,1.15,-0.22,1.2,-0.77,2.51,0.38
CC(C)(CO)CNC(=O)c1ccc2c(c1)/C(=N/Nc1ccc(S(N)(=O)=O)cc1)C(=O)N2,-0.62,3.82,22.2,-1.72,11.1,0.08,6.23,1.72,4.08,-0.65,5.36,1.79,16.9,-3.15,0.33,5.62,43.5,7.49,44.1,-0.32
Clc1ccc(-c2nn3ncccc3c2-c2ccnc(Nc3ccccc3)n2)cc1,1.94,25.1,70.2,4.39,14.6,0.8,4.19,-2.63,-0.64,1.14,5.63,44.9,89.5,0.2,0.42,2.69,4.94,2.08,5.6,-2.35
CNC(=O)c1cncc(/C=C/c2ccccc2Cl)c1,1.93,5.13,9.91,0.53,2.73,1.25,-0.38,3.03,2.16,0.43,2.53,3.64,7.95,1.79,1.12,-0.63,0.08,-0.33,0.71,0.74
